# Screening data from PubChem BioAssay.
# Mac1 fbg inh: CD11b/CD18-fibrinogen binding inhibition; K562 CD11b/CD18 adhesion to fibrinogen, ATPlite luminescence; Mn2+ added to activate the integrin; inhibition, % at 10 µM; actives 0.54% (n = 93,000); AID 1497;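 active means primary inhibition of 50% or more at 10 µM, then 40% or more on retest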
# GALR2 blocker: antagonists of human galanin receptor 2 (GALR2) | O43603 | GALR2-expressing cells, antagonist mode | inhibition, % at 4 µM | actives 0.39% (n = 140,000) | AID 828; in the data active means inhibition above about 27%;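 further: cells stimulated with galanin 1-16 at roughly its EC80; 0% = agonist challenge control and 100% = basal control without agonist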
# GALR2 agonist: agonists of human galanin receptor 2 (GALR2); GALR2-expressing cells, agonist activation read-out; activation, % (no concentration beside the values); actives 0.48% (n = 140,000); in the data active means activation above about 5%, passing the limit was not always enough;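 further: 0% = vehicle buffer wells and 100% = reference agonist at full effect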
# CD11b adhes enh: CD11b/CD18-fibrinogen binding enhancement | P05107+P11215 | activation, % at 10 µM | AID 1499 | actives 0.07% (n = 93,000) | K562 CD11b/CD18 adhesion to fibrinogen, ATPlite luminescence;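 active means 10 µM primary screen giving 50% or more activity, confirmed by 40% or more on retest at that dose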
# S1P2 blocker: S1P2 (human) receptor antagonism; O95136; cell-based S1P2 antagonist assay, inhibition at 5 uM; inhibition, % at 5 µM; actives 0.21% (n = 97,000); AID 736; in the data active means inhibition above about 45%;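 further: CRE beta-lactamase reporter cells expressing human S1P2 stimulated with S1P; 0% = agonist at EC80 alone and 100% = agonist plus reference antagonist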
# Target sequence (O95136 whole entry, looked up): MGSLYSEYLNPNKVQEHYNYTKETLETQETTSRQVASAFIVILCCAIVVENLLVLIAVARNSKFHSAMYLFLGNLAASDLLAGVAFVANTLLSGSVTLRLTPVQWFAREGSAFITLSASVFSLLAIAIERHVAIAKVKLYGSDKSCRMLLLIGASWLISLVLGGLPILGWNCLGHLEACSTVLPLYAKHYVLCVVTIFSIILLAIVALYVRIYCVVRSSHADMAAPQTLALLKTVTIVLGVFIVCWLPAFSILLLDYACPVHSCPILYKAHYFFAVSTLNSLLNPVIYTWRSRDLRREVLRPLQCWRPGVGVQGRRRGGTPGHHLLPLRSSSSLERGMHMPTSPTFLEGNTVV
# S1P2 agonist: S1P2 (human) receptor agonism; O95136; actives 0.46% (n = 97,000); S1P2-expressing cell line, agonist reporter read-out; activation, % at 4.5 µM; in the data active means activation above about 16%;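 further: 0% = vehicle low control and 100% = maximal reference agonist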
# * marks the source's active call; other numbers are inactive results; · = no result given. In the library only some 1.5% were active in any assay of this set; here they are far more common.
SMILES,Mac1 fbg inh,GALR2 blocker,GALR2 agonist,CD11b adhes enh,S1P2 blocker,S1P2 agonist
CCc1ccc(C2=NN(c3ccc(S(N)(=O)=O)cc3)C(c3ccc(F)cc3)C2)cc1 (stereo unspecified),33,-18,39*,-8,-4,17*
Cc1ccc(NC(=S)NCCc2ccc(S(N)(=O)=O)cc2)c(C)c1,·,-5,0,·,13,102*
CCOC(=O)c1nc(S(C)(=O)=O)ncc1Cl,-28,36*,-2,-2,24,-6
Cc1c(-c2nnc(SCC(=O)O)n2-c2ccccc2Br)nnn1-c1ccccc1,·,-10,0,·,·,·
COc1cccc(C(=O)CN(C(=O)c2ccc(Cl)cc2Cl)N2C(=O)c3ccccc3C2=O)c1,·,4,-1,·,·,·
CC(C)C(NC(=O)/C=C/c1cccc([N+](=O)[O-])c1)C(C)C,·,4,-2,·,·,·
Cc1nc2c(ccc3nc(NC(=O)c4ccc5c(c4)OCCO5)sc32)s1,67*,-9,0,6,17,-7
CCCn1c(-c2cc(OC)c(OC)c(OC)c2)nc2nc3ccccc3nc21,·,-10,-1,·,5,17*
CCN(CC)c1ccc(-n2c(O)c(C=C3N=c4ccccc4=N3)sc2=S)cc1,2,7,0,100,·,·
COc1ccc(O)c(C(=O)c2cnc3onc(C)c3c2)c1,3,6,-1,-6,8,-3
CC(C)(C)c1cc(NC(=O)CSc2nncs2)n(-c2ccccc2)n1,·,-4,-1,·,·,·
N#C/C(=N\Nc1cccc(Cl)c1)C(=O)c1ccccc1,98*,8,-4,-11,-5,-5
CC(C)C(NC(=S)Nc1ccccc1)C(=O)O (stereo unspecified),·,2,-1,·,·,·
Cc1c(C(=O)N/N=C/c2ccc(N(C)C)cc2)[nH]c2ccc(Cl)cc12,·,4,6.4*,·,·,·
CCOC(=O)c1c(NC(=O)c2cc(-c3ccc(O)cc3)on2)sc(C(C)=O)c1C,·,4,0,·,·,·
COc1ccc(C(c2c(C)[nH]n(-c3ccccc3)c2=O)c2c(C)[nH]n(-c3ccccc3)c2=O)cc1OC,52*,11,-1,-4,·,·
O=C(CSc1nnc(-c2ccc3c(c2)OCO3)o1)Nc1ncc(Cl)cc1Cl,·,6,-1,·,·,·
CC(=O)N(C)c1nnc(-c2ccccn2)s1,·,-7,0,·,0,0
NC(=O)c1ccc(NC(=O)COC(=O)c2c3c(nc4ccccc24)/C(=C\c2cccs2)CCC3)cc1,·,23,3,·,·,·
CCc1nc2ccccc2c(C(=O)OCC(=O)Nc2ccc(S(=O)(=O)N3CCOCC3)cc2)c1C,10,3,1,-1,·,·
CCc1ccc(-c2nc(NC(=S)NC(=O)c3cccs3)sc2C)cc1,6,-4,-2,-2,-5,17*
N#C/C(=N\Nc1ccccc1Cl)C(=O)c1ccccc1,104*,9,-1,-11,-21,-7
CCC(C)NC(=O)c1ccccc1C(=O)NC(C)CC (stereo unspecified),-33,-16,-2,4,58*,-1
O=[N+]([O-])c1ccc(O)c(/C=N/Nc2ccccn2)c1,-18,20,6.2*,29,·,·
C=CCOc1ccc(/C=N/NC(=O)C(C)Sc2ccccn2)cc1OC (stereo unspecified),·,-4,1,·,·,·
SMILES,Mac1 fbg inh,GALR2 blocker,GALR2 agonist,CD11b adhes enh,S1P2 blocker,S1P2 agonist
COc1ccc(OC)c(NC(=O)COC(=O)CCCN2C(=O)c3ccccc3C2=O)c1,·,-1,-1,·,·,·
O=C(O)C[C@@H](O)C(=O)O,·,14,-1,·,·,·
O=C(NS(=O)(=O)Oc1ccc(Cl)cc1)OC[C@@H]1CCCN2CCCC[C@H]12,·,1,-1,·,·,·
Cc1ccc(-c2nc(N/N=C/c3cccnc3)c3ccccc3n2)cc1,95*,13,0,-8,9,-1
CCCCC(=O)NC(=S)Nc1ccc(S(=O)(=O)N2CCCC2)cc1,·,7,-1,·,·,·
CCOC(=O)N1CCN(C(=O)C2CCCN(Cc3nc(-c4ccc(Cl)cc4)oc3C)C2)CC1 (stereo unspecified),70*,7,-3,-6,6,-5
O=C(O)C1C(c2ccccc2)C(C(=O)Oc2ccccc2)C1c1ccccc1 (stereo unspecified),4,-4,-1,-1,9,-6
CCCCOCCCn1c(-c2ccco2)nc2nc3ccccc3nc21,-6,-15,3,-4,-30,7
COc1ccc(C2C(C#N)=C(N)Oc3c2c(C)nn3-c2ccccc2)cc1Cn1nc(C)c([N+](=O)[O-])c1C (stereo unspecified),11,-9,-2,51*,2,-5
COc1cccc(-n2c(SCC(=O)Nc3sc4c(c3C(N)=O)CCC4)nc3ccccc3c2=O)c1,·,3,-2,·,-32,19*
N=c1c(C(=O)NCc2ccc(F)cc2)cc2c(=O)n3ccccc3nc2n1CC1CCCO1 (stereo unspecified),0,-26,14*,-4,-43,31*
COc1ccc(/C=N/Nc2nncc3ccccc23)cc1,95*,8,-1,-10,·,·
CC1C/C(=C/c2cccn2C)C(=O)/C(=C/c2cccn2C)C1 (stereo unspecified),19,24,1,-3,59*,-11
O=C(NC1=NCCS1)C1CC2CCC1C2 (stereo unspecified),14,9,-2,0,14,18*
O=C(CC1CCCCC1)Nc1ncn[nH]1,-11,-3,-5,-1,0,-8
CC(C)(C)NC(=O)C(c1ccco1)N(C(=O)Cn1nnc(-c2ccc(F)cc2)n1)c1ccccc1F (stereo unspecified),-33,-7,-1,3,-1,19*
Cc1nc2c(Br)cc(Br)cc2cc1O,90*,-1,-2,-6,-9,-19
Cc1ccc(CNC(=O)c2oc3ccc(S(=O)(=O)N4CCOCC4)cc3c2C)cc1,8,6,-2,-3,50*,-6
CCOc1ccc(N(CC(=O)NCC2CCCO2)S(=O)(=O)c2ccc(SC)cc2)cc1 (stereo unspecified),13,-1,-3,-3,9,-4
Cc1ccc(C)c(NC(=O)C(Sc2nnc(-c3cccs3)o2)c2ccccc2)c1 (stereo unspecified),6,0,-2,-1,·,·
O=C(C1=NNC2C(=O)N(c3ccccc3)C(=O)C12)c1nc(Cl)ccc1Cl (stereo unspecified),·,3,-1,·,·,·
CCOC(=O)c1c(C)[nH]c(C)c1C(=O)COC(=O)c1cc2ccccc2cc1O,62*,7,0,-4,·,·
CCOc1ccc(Br)cc1/C(C)=N\NC1=NCCN1,84*,4,-2,-6,17,-6
CSc1ccc(-c2nc(CSCC(=O)N3CCOCC3)c(C)o2)cc1,19,0,-1,-3,-6,-4
COc1ccc(C(=O)C(CN2CCOCC2)c2ccccc2)cc1F (stereo unspecified),-11,33*,-1,-2,7,-5
CCC(=O)Nc1nc(=S)ss1,-22,0,0,-3,8,-3
COc1cc(/C=C(/C#N)c2nc3ccccc3[nH]2)ccc1OCC(=O)Nc1ccccc1C(C)C,·,4,-2,·,2,19*
